NR2F2 inh: inhibitors of human COUP-TFII (NR2F2); P24468; inhibition, % at 8.6 µM; 370,000 compounds, 0.7% hits; HEK293T NGFI-A luciferase reporter, luminescence;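 active = inhibition above a per-plate cutoff, mean inhibition of test wells between control levels plus 3 SD, cut at about 38% in these data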;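 also: cells cotransfected with COUP-TFII expression vector driving the NGFI-A reporter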
Target sequence (P24468 whole entry, looked up): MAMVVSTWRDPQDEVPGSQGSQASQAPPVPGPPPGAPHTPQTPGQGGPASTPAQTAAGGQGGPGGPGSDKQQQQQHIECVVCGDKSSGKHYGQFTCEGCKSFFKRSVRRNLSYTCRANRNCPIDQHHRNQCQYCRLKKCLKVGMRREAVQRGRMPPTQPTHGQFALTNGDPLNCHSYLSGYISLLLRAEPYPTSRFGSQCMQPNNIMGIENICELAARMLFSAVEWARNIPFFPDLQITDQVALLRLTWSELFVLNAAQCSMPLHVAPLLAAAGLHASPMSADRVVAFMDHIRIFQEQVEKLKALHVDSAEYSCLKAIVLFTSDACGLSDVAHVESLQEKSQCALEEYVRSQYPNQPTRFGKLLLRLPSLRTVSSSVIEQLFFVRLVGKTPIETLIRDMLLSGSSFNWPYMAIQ
GalR3 antagonist: blocks the human galanin receptor 3; HEK293 GalR3-CNG cAMP membrane potential fluorescence; galR3 body fused to GalR1 C-terminus; AID 651719; O60755; 360,000 compounds, 0.44% hits; inhibition, % at 3 µM;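 active = inhibition above the screen-wide average plus 3 SD, cut at about 13% in these data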;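 also: forskolin and galanin both at EC90 stimulate the cells; cAMP rise reported by CNG channel membrane potential dye signal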
Target sequence (O60755 1-299 limits assumed): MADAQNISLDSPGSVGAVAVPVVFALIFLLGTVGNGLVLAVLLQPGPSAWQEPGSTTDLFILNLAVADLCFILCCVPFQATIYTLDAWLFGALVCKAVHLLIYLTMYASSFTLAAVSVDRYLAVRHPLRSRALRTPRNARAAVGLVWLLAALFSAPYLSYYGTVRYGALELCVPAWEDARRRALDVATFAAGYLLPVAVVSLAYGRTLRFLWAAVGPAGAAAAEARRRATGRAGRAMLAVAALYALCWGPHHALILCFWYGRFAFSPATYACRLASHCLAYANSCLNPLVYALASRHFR
Env fusion inh: inhibitors of HIV Env-mediated cell fusion; HeLa-JRFL Env/CEM21 cell fusion, luciferase; inhibition, % at 12.3 µM; 360,000 compounds, 1.1% hits;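 active = mean replicate inhibition score of at least 50 and every replicate individually at or above 50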
Gli-Sufu block: Gli-Sufu pathway antagonism | Sufu-KO-LIGHT fibroblasts, Gli luciferase reporter luminescence | inhibition, % at 5 µM | 340,000 compounds, 0.74% hits | AID 588413;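 active = inhibition above about 55%, limit read from the data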
aDG glyco act: alpha-DG glycosylation activation | Pro5-aDG cells, alpha-DG glycosylation AlphaScreen (IIH6); 0% Pro5, 100% B10-LARGE cell signal | activation, % at 10 µM | 360,000 compounds, 0.22% hits;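 active = activation of at least 8% versus controls, or a plate z-score of at least 8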;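 also: Pro5 are CHO cells carrying HIG-tagged alpha-DG that lacks glycosylation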
Gli antag conf: Gli-SUFU antagonism confirmation, single concentration; Sufu-KO-LIGHT cells, Gli luciferase reporter, luminescence; shares compounds with Gli-Sufu block; inhibition, % at 5 µM; 2,500 compounds, 40% hits; AID 602428;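 active = mean inhibition at 5 µM reaching about 45%, limit read from the data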
SufuKO cytotox: counter-screen for Gli-SUFU antagonists: cytotoxicity; shares compounds with Gli-Sufu block; Sufu-KO-LIGHT cells cytotoxicity, ATP luminescence; cytotoxicity, % at 5 µM; 2,500 compounds, 32% hits;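 active = mean cytotoxicity at 5 µM above about 25%, limit read from the data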;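 also: cells exposed to compound overnight for roughly 16 to 18 hours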
Wnt3a cs: counter-screen for Gli-SUFU antagonists: Wnt3a reporter inhibition; shares compounds with Gli-Sufu block; Wnt-LIGHT cells, Wnt3a-driven luciferase reporter, luminescence; inhibition, % at 6.25 µM; 2,500 compounds, 20% hits; AID 651995;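 active = mean inhibition above about 25%, limit read from the data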
Of the large screens only hits and unclear results are named; the others gave an inactive call (follow-up assays come after a bar, where shown). The list is not random: actives were taken first. Their share in the collection is about 2.1%.

CCc1c2c(nc3ccc(OC(=O)N4CCC(N5CCCCC5)CC4)cc13)-c1cc3c(c(=O)n1C2)COC(=O)[C@]3(O)CC	none (no result: GalR3 antagonist, Env fusion inh)
COCC(=O)Nc1ccc2c(c1)[C@@H]1C[C@H](CC(=O)NC3CCCC3)O[C@H](CO)[C@@H]1O2	none (no result: NR2F2 inh, GalR3 antagonist, Gli-Sufu block, aDG glyco act)
Nc1ncc(-c2ccccc2)c(-c2ccc(O)cc2O)n1	none
C/C(=N\NC(=O)C(C)Oc1ccc([N+](=O)[O-])cc1)c1ccccn1 (configuration not stated)	Gli-Sufu block 88 | Gli antag conf 85 | SufuKO cytotox 33 | Wnt3a cs 56
COC(=O)C[C@@H]1CC[C@@H]2[C@H](COc3ccc(NC(=O)c4ccc(OC)cc4)cc3C(=O)N2C)O1	none (no result: NR2F2 inh, GalR3 antagonist, Gli-Sufu block, aDG glyco act)
COc1ccc(S(=O)(=O)N2CCCCC2)cc1NC(=O)CN(C)C1CCCCC1	none
CCn1c(COc2ccc3c(c2)OCO3)nnc1SCC(=O)c1ccccc1	Gli-Sufu block 67 (no result: Env fusion inh) | Gli antag conf inactive | SufuKO cytotox inactive | Wnt3a cs inactive
O=C(C[C@H]1C[C@H]2c3cc(NC(=O)C4CCOCC4)ccc3O[C@H]2[C@@H](CO)O1)NCc1ccccc1F	none (no result: NR2F2 inh, GalR3 antagonist, Gli-Sufu block, aDG glyco act)
C[C@@H]1CN([C@H](C)CO)S(=O)(=O)c2ccc(C#C[C@@H](C)O)cc2O[C@H]1CN(C)CC1CCCC1	none (no result: NR2F2 inh, GalR3 antagonist, Gli-Sufu block, aDG glyco act)
C[C@@H]1CN([C@@H](C)CO)C(=O)c2cc(NS(=O)(=O)c3ccccc3)ccc2O[C@@H](C)CCCCO[C@@H]1CN(C)C(=O)Cc1ccccc1	none (no result: NR2F2 inh, GalR3 antagonist, Gli-Sufu block, aDG glyco act)
Cc1ccc2c(C)c(C(=O)NCc3ccc(S(N)(=O)=O)cc3)oc2c1C	Gli-Sufu block 59 | Gli antag conf inactive | SufuKO cytotox inactive | Wnt3a cs inactive
C[C@@H]1CN([C@@H](C)CO)C(=O)c2cc(NC(=O)Cc3ccccc3)ccc2O[C@@H](C)CCCCO[C@@H]1CN(C)Cc1ccc(C(F)(F)F)cc1	none (no result: NR2F2 inh, GalR3 antagonist, Gli-Sufu block, aDG glyco act)
C[C@H]1CN([C@@H](C)CO)C(=O)c2ccccc2-c2ccccc2CO[C@@H]1CN(C)S(=O)(=O)c1cn(C)cn1	none (no result: NR2F2 inh, GalR3 antagonist, Gli-Sufu block, aDG glyco act)
COc1cc(NC(=S)NCCCN2CCOCC2)cc(OC)c1OC	none
C[C@H](CO)N1C[C@H](C)[C@@H](CN(C)C(=O)Nc2ccc(N3CCN(C)CC3)cc2)OCc2cnnn2CCCC1=O	none (no result: Gli-Sufu block)
COc1cc(CNC(=O)c2ccccc2NC(=O)C2=C(C)OCCS2)cc(OC)c1OC	Gli-Sufu block 90.9 | Gli antag conf inactive | SufuKO cytotox inactive | Wnt3a cs inactive
COc1ccc(NC(=O)Nc2cccc3c2O[C@@H](CN(C)S(=O)(=O)c2ccccc2)[C@@H](C)CN([C@H](C)CO)C3=O)cc1	none (no result: NR2F2 inh, GalR3 antagonist, Gli-Sufu block, aDG glyco act)
Cc1noc(C)c1S(=O)(=O)Nc1ccc2c(c1)C(=O)N([C@H](C)CO)C[C@H](C)[C@@H](CN(C)C(=O)C1CCCCC1)OCCCC[C@H](C)O2	none (no result: NR2F2 inh, GalR3 antagonist, Gli-Sufu block, aDG glyco act)
Cc1ccc(S(=O)(=O)N[C@@H]2C=C[C@@H](CC(=O)NCc3ccncn3)O[C@@H]2CO)cc1	none (no result: NR2F2 inh, GalR3 antagonist, Gli-Sufu block, aDG glyco act)
CC(=Nc1ccc(C)cc1)c1sc2ccccc2c1O	Gli-Sufu block 61 | Gli antag conf inactive | SufuKO cytotox 54 | Wnt3a cs 28
O=C(c1cc2n(n1)C(C(F)(F)F)CC(c1ccc(Cl)cc1)N2)N1CCCC1 (configuration not stated)	Gli-Sufu block 57 | Gli antag conf inactive | SufuKO cytotox inactive | Wnt3a cs inactive
CN1CCN(C(CNC(=O)C(=O)Nc2ccc3c(c2)OCO3)c2ccc(F)cc2)CC1 (configuration not stated)	none | Gli antag conf inactive | SufuKO cytotox inactive | Wnt3a cs inactive
CN(C)C(=O)C[C@@H]1CC[C@H](NS(=O)(=O)c2ccccc2)[C@@H](CO)O1	none (no result: NR2F2 inh, GalR3 antagonist, Gli-Sufu block, aDG glyco act)
CCC(c1nnnn1-c1c(C)cccc1C)N1CCN(c2cccc(C(F)(F)F)n2)CC1 (configuration not stated)	none (no result: Gli-Sufu block)
CS(=O)(=O)Nc1ccc2c(c1)[C@H]1C[C@H](CC(=O)NCc3ccccn3)O[C@@H](CO)[C@H]1O2	none (no result: NR2F2 inh, GalR3 antagonist, Gli-Sufu block, aDG glyco act)
CC(=O)NCCC(=O)Nc1nc(-c2cccs2)c(-c2cccs2)s1	none | Gli antag conf inactive | SufuKO cytotox inactive | Wnt3a cs inactive
O=C(Nc1ccc2c(c1)[C@H]1C[C@H](CC(=O)N3CCCCC3)O[C@H](CO)[C@H]1O2)C1CCC1	none (no result: NR2F2 inh, GalR3 antagonist, Gli-Sufu block, aDG glyco act)
O=c1c2ccccc2c2ccccc2c(=O)n1Cc1cccnc1	Gli-Sufu block 59.0 | Gli antag conf inactive | SufuKO cytotox inactive | Wnt3a cs inactive
CCn1c(COc2ccc(C)cc2)nnc1SCC(=O)c1ccc(-c2ccccc2)cc1	none (no result: GalR3 antagonist, Env fusion inh, Gli-Sufu block, aDG glyco act)
Cc1cc(=O)oc(C)c1C(=O)NCCN1CCOCC1	Gli-Sufu block 71.6 | Gli antag conf inactive | SufuKO cytotox inactive | Wnt3a cs 25.5
CC(C)OCCCNC(=O)c1ccc(CS(=O)(=O)c2cccc(C(F)(F)F)c2)o1	none | Gli antag conf inactive | SufuKO cytotox inactive | Wnt3a cs inactive
CC(C)CC#Cc1cnc2c(c1)C(=O)N([C@H](C)CO)C[C@@H](C)[C@H](CN(C)S(=O)(=O)c1cn(C)cn1)O2	none (no result: NR2F2 inh, GalR3 antagonist, Gli-Sufu block, aDG glyco act)
C[C@H](CO)N1C[C@H](C)[C@@H](CN(C)C)Oc2ccc(NS(=O)(=O)c3ccccc3)cc2C1=O	none (no result: NR2F2 inh, GalR3 antagonist, Gli-Sufu block, aDG glyco act)
Cc1noc(C)c1NC(=O)N[C@@H]1CC[C@@H](CCNC(=O)C2CCOCC2)O[C@H]1CO	none (no result: NR2F2 inh, GalR3 antagonist, Gli-Sufu block, aDG glyco act)
COC(=O)c1c[nH]c2c1-c1cc(C(=O)OCc3ccccc3)n(S(=O)(=O)c3ccc(C)cc3)c1C(=O)C2=O	Gli-Sufu block 55 | Gli antag conf 76 | SufuKO cytotox 51 | Wnt3a cs 100
COc1cc(/C=C2/NC(=O)N(Cc3ccccc3F)C2=O)ccc1O	Gli-Sufu block 71 | Gli antag conf 54 | SufuKO cytotox inactive | Wnt3a cs 37
COc1ccccc1NC(=O)c1ccc2c(c1)N(CC#N)C(=O)C(C)(C)O2	none | Gli antag conf inactive | SufuKO cytotox inactive | Wnt3a cs inactive
S=c1[nH]nc(CSCc2ccccc2Cl)n1C1CCCCC1	none | Gli antag conf inactive | SufuKO cytotox inactive | Wnt3a cs inactive
CN1CCN(C(=O)C[C@H]2C[C@@H]3c4cc(NC(=O)Nc5ccc(C(F)(F)F)cc5)ccc4O[C@@H]3[C@@H](CO)O2)CC1	none (no result: NR2F2 inh, GalR3 antagonist, Gli-Sufu block, aDG glyco act)
NS(=O)(=O)c1ccc(NC(=O)CSC2=NC(=O)C(c3ccccc3)C(=O)N2)cc1 (configuration not stated)	Gli-Sufu block 88 | Gli antag conf inactive | SufuKO cytotox inactive | Wnt3a cs inactive
CCCC(=O)Nc1ccc2c(c1)C(=O)N(C)C[C@H](OC)[C@@H](C)CN(C(=O)c1ccccc1F)[C@@H](C)CO2	none (no result: NR2F2 inh, GalR3 antagonist, Gli-Sufu block, aDG glyco act)
CC(=O)Nc1ccc(OCCC[n+]2ccccc2)cc1	none
C[C@@H]1CN([C@@H](C)CO)C(=O)c2cc(-c3ccc(C#N)cc3)cnc2O[C@H]1CN(C)C(=O)CC1CC1	none (no result: NR2F2 inh, GalR3 antagonist, Gli-Sufu block, aDG glyco act)
C[C@@H]1CN([C@@H](C)CO)C(=O)c2cccc(NC(=O)c3ccc(-c4nccs4)cc3)c2O[C@H]1CN(C)S(=O)(=O)c1ccccc1	none (no result: NR2F2 inh, GalR3 antagonist, Gli-Sufu block, aDG glyco act)
O=C(Cc1cccs1)Nc1nnc(COc2ccccc2)s1	Gli-Sufu block 99.0 | Gli antag conf inactive | SufuKO cytotox inactive | Wnt3a cs inactive
Cc1cc(Nc2ccccc2Br)n2nc(C)nc2n1	none | Gli antag conf inactive | SufuKO cytotox inactive | Wnt3a cs inactive

Bioassay records deposited in PubChem BioAssay by several laboratories.
